In the library only some 1.4% were active in any assay of this set; here they are far more common.
EBV gp42 block = blocks Epstein-Barr virus glycoprotein 42 binding. Q1HVG2. Fluorescence polarization binding assay, mP read-out. inhibition, % (tested at 21.74 µM). 0.42% of 220,000 active. AID 1085; in the data active means inhibition above about 50%
Target sequence (Q1HVG2 whole entry, looked up): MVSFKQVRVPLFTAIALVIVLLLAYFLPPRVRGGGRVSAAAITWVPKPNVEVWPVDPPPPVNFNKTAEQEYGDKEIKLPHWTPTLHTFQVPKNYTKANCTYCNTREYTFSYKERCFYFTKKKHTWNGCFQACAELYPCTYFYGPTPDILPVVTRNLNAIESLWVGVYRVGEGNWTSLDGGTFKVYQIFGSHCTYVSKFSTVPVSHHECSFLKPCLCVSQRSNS
MEX-5 binding = C. elegans MEX-5 TCR-2 RNA binding activity; activity score (negative = inhibition of binding), % at 10 µM; Q9XUB2; 0.38% of 300,000 active; MEX-5/FITC-TCR2 RNA binding, fluorescence polarization; stronger effect = lower value; AID 1832;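 active means inhibition past about -25% in most replicates, and total fluorescence under double the plate's negative control median, limit read from the data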;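 further: 0% = DMSO and -100% = 5 µM competing unlabeled TCR2 RNA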
GLD-1 RNA inh = GLD-1-TGE RNA interaction inhibition (C. elegans); purified GLD-1 + fluorescein TGE RNA, fluorescence polarization; 0.44% of 320,000 active; Q17339; inhibition, % at 5.96 µM; AID 2280;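 active means percent inhibition above a per-plate cutoff, the plate mean of test compounds plus 3 SD, cut at about 30% in these data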;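 further: 0% = DMSO wells with GLD-1 and probe and 100% = wells lacking GLD-1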
Target sequence (Q17339 whole entry, looked up): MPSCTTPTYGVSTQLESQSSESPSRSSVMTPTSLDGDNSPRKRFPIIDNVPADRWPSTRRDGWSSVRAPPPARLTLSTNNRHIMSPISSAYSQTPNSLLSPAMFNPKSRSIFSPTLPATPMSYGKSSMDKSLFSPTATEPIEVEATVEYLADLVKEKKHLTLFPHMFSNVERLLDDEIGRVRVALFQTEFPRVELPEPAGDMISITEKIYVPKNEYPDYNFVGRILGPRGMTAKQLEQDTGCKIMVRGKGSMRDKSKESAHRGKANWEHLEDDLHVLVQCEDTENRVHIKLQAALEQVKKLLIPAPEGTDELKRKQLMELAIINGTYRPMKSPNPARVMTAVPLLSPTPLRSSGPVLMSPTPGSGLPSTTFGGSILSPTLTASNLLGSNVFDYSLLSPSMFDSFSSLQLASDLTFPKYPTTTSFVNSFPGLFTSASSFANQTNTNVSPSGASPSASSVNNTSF
Bcl-xL primary = inhibitors of human Bcl-xL | GST-Bcl-xL / FITC-Bim BH3 peptide fluorescence polarization | inhibition, % at 10.9 µM | 0.7% of 320,000 active;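 active means inhibition above the mean of all tested compounds plus 3 SD, cutoff set per campaign, cut at about 30% in these data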;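 further: 0% = DMSO wells and 100% = unlabeled Bim-BH3 peptide competitor; inhibitors lower millipolarization by displacing the labeled peptide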
E coli Lon inh = inhibits E. coli Lon protease; AID 602123; inhibition, % at 7.94 µM; 0.42% of 360,000 active; P0A9M0; purified E. coli Lon protease, fluorescence polarization; in the data active means inhibition above about 13%, passing the limit was not always enough;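 further: 0% = enzyme with probe and DMSO and 100% = no enzyme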
MCL1-BIM inh = MCL1-BIM-BH3 interaction inhibition (human). Q07820. GST-MCL1 / FITC-Bim-BH3 fluorescence polarization. inhibition, % at 10.9 µM. 0.68% of 320,000 active;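 active means inhibition above the mean inhibition of all tested compounds plus 3 SD, set per campaign, cut at about 40% in these data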;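 further: 0% = DMSO wells and 100% = unlabeled Bim-BH3 peptide control; higher means more loss of mP so more displacement of Bim peptide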
eLon confirm = E. coli Lon inhibition confirmation; purified E. coli Lon, fluorescence polarization; shares compounds with E coli Lon inh; 31% of 1,400 active; inhibition, % at 7.94 µM; in the data active means inhibition above about 16%;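 further: 0% = enzyme with probe and DMSO and 100% = no enzyme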
* hit, by the source's call; ? = inconclusive; nt = not tested or not shown; + = active, no number.

SMILES | EBV gp42 block | MEX-5 binding | GLD-1 RNA inh | Bcl-xL primary | E coli Lon inh | MCL1-BIM inh | eLon confirm
CCC(C)Sc1cccc(-c2nc3ccc(C)cn3c2NC2CCCCC2)c1 (stereo not given) | nt | 2.9 | -13.5 | 2.0 | 7.8 | -1.2 | nt
COC(=O)C1Sc2[nH]c(=O)sc2C(c2ccc(Cl)cc2)C1C(=O)OC (stereo not given) | 0.7 | 0.3 | 6.1 | 7.6 | 0.3 | 4.3 | nt
COc1ccccc1C(=O)N/C(=C\c1ccc(Br)cc1)C(=O)NCCO | -2.4 | 0.2 | 5.4 | 3.6 | -7.3 | 5.5 | nt
Cc1nc(SCC(=O)NCCN2C(=O)CSC2=O)nc(C)c1C | nt | nt | 3.4 | nt | 12.4 | nt | nt
COc1c(Br)cc(/C=N/n2c(-c3ccccc3)n[nH]c2=S)c(O)c1Br | nt | 0.3 | 6.5 | -7.0 | 19.4* | 11.4 | -11.2
CCOC(=O)CC(=O)CSc1nc2cc(C)ccc2cc1C | 2.1 | 2.3 | 23.4 | 20.9 | 6.2 | 28.7 | nt
CC(=O)NC(C(=O)N1CCC(c2nc3ccccc3s2)CC1)C(C)C (stereo not given) | nt | 1.0 | 10.9 | 1.1 | -1.2 | -0.5 | nt
C=CCn1c(=NC(=O)C2COc3ccccc3O2)sc2cc(S(N)(=O)=O)ccc21 (stereo not given) | -8.1 | -2.0 | 5.2 | 4.2 | 23.2* | -6.1 | -8.8
O=C(Nc1cccc(S(=O)(=O)NC2=NCCC2)c1)C1CCC1 | -11.8 | -3.5 | 3.8 | 4.5 | -3.1 | 9.4 | nt
N[C@@H](CO)c1nnc([C@H](Cc2ccc(O)cc2)NC(=O)C2CCNCC2)o1 | -12.1 | -4.9 | -1.8 | 1.9 | -0.2 | 4.4 | nt
O=c1[nH]c(=S)[nH]c2c1C(c1ccc(Br)cc1)c1c([nH]c(=S)[nH]c1=O)O2 | nt | -70.9* | 1.7 | 38.7* | 32.3* | 72.1* | -48.8
CC(OC(=O)c1cc2ccccc2cc1O)C(=O)Nc1ccc(S(N)(=O)=O)cc1 (stereo not given) | -5.2 | -3.4 | 3.9 | -3.0 | -9.2 | -3.6 | nt
Cc1ccc(NC(=O)c2cc3c(CO)cnc(C)c3oc2=Nc2cccc(C(N)=O)c2)cc1 | nt | -2.2 | -6.7 | 5.5 | 2.3 | 3.3 | nt
COc1ccc(Nc2nnc(-c3ccc(C(N)=O)cc3)c3ccccc23)cc1 | nt | 0.1 | -4.2 | 9.2 | 8.6 | 8.8 | nt
COC(=O)C1=C(C)NC(=S)N(C(C)=O)C1c1ccccc1 (stereo not given) | -20.4 | -0.2 | -2.1 | -1.2 | 17.5* | 8.9 | 20.5*
CCCN1C(=O)c2cccc3c(N4CCCCC4)ccc(c23)C1=O | 80.0* | -134.7* | 34.9* | 43.0* | 73.6* | 35.3 | -22.9
O=C(CC12CC3CC(CC(Br)(C3)C1)C2)Nc1cccc(S(=O)(=O)NC2=NCCC2)c1 | 5.9 | 0.8 | -2.7 | -4.3 | 16.1* | 1.1 | 2.2
O=C(COC(=O)Cc1ccc(Cl)cc1)NC1CCCC1 | nt | nt | -0.2 | 5.2 | 49.8* | 11.0 | -11.4
COc1ccc(C2=CC(c3ccco3)n3ncnc3N2)cc1 (stereo not given) | 87.8* | nt | nt | nt | 48.8* | nt | 69.1*
CCOC(=O)c1ccccc1NC(=O)N[C@@H](C)C(=O)OC | -28.2 | 3.7 | 4.6 | 4.7 | -16.9 | 9.0 | nt
CN(C)CCCN1C(=O)c2cccc3c(Br)ccc(c23)C1=O | 77.3* | ? | 22.4 | 35.1* | 31.2* | 38.9 | 67.6*
COc1ccc(-n2cc(CNCC3CCOCC3)c(-c3cccc(F)c3)n2)cc1 | -6.8 | 1.2 | 1.2 | 3.7 | -14.8 | 8.0 | nt
CCN(CC(=O)NCc1cccs1)C(=O)c1ccc(S(=O)(=O)Nc2cccc(C)c2C)cc1 | nt | 1.0 | 5.7 | 2.1 | + | 4.3 | -16.7
CC(C#N)(Cc1ccccc1)Nc1ccccc1 (stereo not given) | nt | 3.7 | 5.0 | 0.1 | -0.4 | -2.0 | nt
O=C(CSc1ccc2c(c1)OCCO2)N1CCN(c2ccccc2O)CC1 | nt | nt | nt | nt | 20.2* | nt | -3.5
SMILES | EBV gp42 block | MEX-5 binding | GLD-1 RNA inh | Bcl-xL primary | E coli Lon inh | MCL1-BIM inh | eLon confirm
O=C(C1CCN(S(=O)(=O)c2c(Cl)cccc2Cl)CC1)N1CCCCCCC1 | nt | 0.1 | 7.7 | -10.0 | 18.2* | -14.9 | -3.5
CCC(=O)NC(c1cc(Cl)c2ccccc2c1O)C1CC1 (stereo not given) | nt | nt | -3.9 | 150.8* | 20.9* | -5.3 | -6.1
COc1ccc(Nc2cccc3ccccc23)cc1 | nt | -0.5 | 16.9 | 16.6 | 83.7* | 16.9 | 2.2
COc1ccccc1NNC(=O)c1cccnc1Oc1ccccc1 | -3.1 | 0.2 | -5.7 | 5.0 | 1.6 | 3.6 | nt
O=[N+]([O-])c1ccc(Nc2ccccc2O)c2nonc12 | nt | -35.8* | nt | nt | 29.5* | nt | 28.6*
COC(=O)CCC(=O)OC1(C)C(=O)C=C2C=C(C3CC3)N(C(CO)CO)C=C2C1=O (stereo not given) | -17.9 | 1.8 | 8.9 | 9.7 | 26.8* | 9.2 | 6.8
Cc1ccc(S(=O)(=O)N2CN(Cc3ccco3)c3nc4ccccc4nc32)cc1C | -11.0 | 7.0 | 11.3 | 10.4 | 15.4* | 11.5 | -6.6
COc1ccc(S(=O)(=O)Nc2cccc3c2O[C@H](CN(C)C(=O)Nc2ccc(C(F)(F)F)cc2)[C@@H](C)CN([C@H](C)CO)C3=O)cc1 | nt | nt | 2.9 | nt | -6.9 | nt | nt
Clc1ccc(N=NN2CCOCC2)cc1 | -9.6 | -0.1 | 5.1 | 6.6 | 18.9* | 6.5 | 3.7
ClCC1NCC(c2ccccc2Cl)c2c1[nH]c1ccccc21 (stereo not given) | -13.9 | -1.2 | -55.5 | -51.8 | -41.4 | -81.8 | nt
O=S(=O)(c1cccs1)N1CN(Cc2ccc(F)cc2)c2nc3ccccc3nc21 | -3.5 | nt | 6.2 | 3.1 | 4.8 | 1.8 | nt
ON(CCc1ccccn1)CCc1ccccn1 | nt | nt | nt | nt | 37.6* | nt | 25.1*
C/C(=N\NC(=O)c1nnn(-c2nonc2N)c1-c1ccccc1)c1ccco1 | nt | nt | nt | nt | -7.5 | nt | nt
CC(Sc1nnnn1C)C(=O)Nc1cc(S(=O)(=O)N2CCCCC2)ccc1Cl (stereo not given) | nt | nt | 4.1 | -6.5 | -5.3 | -2.4 | nt
O=C(Nc1ccc(NS(=O)(=O)c2ccccc2)cc1)c1ccccc1Cl | nt | nt | 5.4 | nt | -11.2 | nt | nt
OCC1(CO)COC(CCc2ccccc2)=N1 | nt | 0.9 | 5.0 | 4.2 | -6.7 | 15.7 | nt
CSCCC(NC(=O)c1ccc(Cl)cc1)C(=O)OCC(C)=O (stereo not given) | 1.2 | 0.0 | -4.8 | 3.8 | 7.8 | -2.5 | nt
COc1ccc(N2CCN(CC(=O)N3c4ccccc4CC3C)CC2)cc1 (stereo not given) | nt | -2.3 | 2.7 | 3.1 | 18.1* | -1.6 | -3.7
CC(=O)C1=C(O)C(=O)N(c2ccc(Br)cc2)C1c1ccc(Br)cc1 (stereo not given) | nt | -0.7 | 6.2 | 2.5 | 30.2* | -2.3 | -7.1
COC(=O)C1=C(C)Nc2[nH]c(=S)[nH]c(=O)c2C1c1ccc(O)cc1 (stereo not given) | -12.2 | -2.3 | -0.4 | 6.8 | -0.5 | 2.6 | nt
O=C(O)CN1C(=O)C(=O)N(Cc2ccc(Cl)cc2Cl)C1=O | nt | -0.6 | 0.7 | 3.9 | 18.2* | -8.7 | 16.8*
CCOC(=O)CP(=O)(c1ccccc1)c1ccccc1 | -6.9 | 2.4 | 4.3 | -1.5 | -7.1 | -0.5 | nt
O=C(CC1NCCNC1=O)Nc1ccccc1 (stereo not given) | -8.8 | -0.8 | 0.0 | -13.1 | 4.0 | -1.3 | nt
CCC(=O)Nc1ccc2ccccc2c1 | -14.5 | 2.0 | -2.0 | 1.3 | -11.9 | -6.2 | nt
